The source of these data is PubChem BioAssay (Tox21).

Each structure is given as a SMILES string. “And” between values parts separate entries of the source, which are not always exact repeats. Identical values can stand only once. Results filed as inconclusive are left out. Where a call stands in place of a potency, no number is given. A structure can be active in one record and inactive in another. The source made the active and inactive calls. Calls follow the shape of the full dose curve.
Potency is read from the fitted curve at half-maximal effect.

Chain of Acetylcholinesterase (Homo sapiens) (P22303 whole entry, looked up): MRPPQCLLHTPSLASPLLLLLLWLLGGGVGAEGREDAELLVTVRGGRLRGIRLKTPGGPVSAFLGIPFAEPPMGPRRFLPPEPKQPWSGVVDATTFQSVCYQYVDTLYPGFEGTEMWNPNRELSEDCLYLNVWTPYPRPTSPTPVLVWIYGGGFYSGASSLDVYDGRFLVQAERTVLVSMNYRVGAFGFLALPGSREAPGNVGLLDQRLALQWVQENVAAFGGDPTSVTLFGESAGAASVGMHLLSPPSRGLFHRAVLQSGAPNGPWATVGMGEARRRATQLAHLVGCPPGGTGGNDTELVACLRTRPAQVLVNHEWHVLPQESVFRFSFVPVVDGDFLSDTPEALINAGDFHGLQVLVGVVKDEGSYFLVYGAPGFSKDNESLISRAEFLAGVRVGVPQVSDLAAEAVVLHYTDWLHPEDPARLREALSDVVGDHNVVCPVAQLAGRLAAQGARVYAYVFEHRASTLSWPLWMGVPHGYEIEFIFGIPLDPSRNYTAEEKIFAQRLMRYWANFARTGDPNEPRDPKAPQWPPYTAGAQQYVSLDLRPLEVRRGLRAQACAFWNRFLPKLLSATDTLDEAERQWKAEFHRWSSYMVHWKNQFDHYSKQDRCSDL

The test has as its target Acetylcholinesterase (Homo sapiens) (UniProt P22303). As to the kind of experiment: Acetylcholinesterase (AChE) small molecule antagonists: colormetric cell-based qHTS assay (AID 1347395). Also: nearly all actives have a fitted effect of over 30% in size. The note with it: SH-SY5Y cells AChE activity, colorimetric (Ellman); series mostly up to 115 µM; activity, negative = inhibition: at the top concentration. An excerpt: National Center for Advancing Translational Sciences [NCATS]
Division of Preclinical Innovation [DPI]
U.S. Environmental Protection Agency [EPA]
National Institutes of Environmental Health Sciences [NIEHS]
National Toxicology Program [NTP]
U.S. Food and Drug Administration [FDA]
Acetylcholinesterase (AChE) is the primary cholinesterase in the body that hydrolyzes a key neurotransmitter, acetylcholine. Inhibition of AChE activity can lead to neurotoxicity. The known inhibitors include organophosphorous pesticides (OP), chemical warfare agents, drugs, and various phytochemicals.
A homogenous cell-based assay using the Amplite Colormetric acetylcholinesterase assay kit (AAT Bioquest, Sunnyvale, CA) was used to evaluate the chemicals in the Tox21 10K library that inhibit AChE activity. The assay uses 5, 5-dithiobis-(2-nitrobenzoic acid) (DTNB) to quantify the thiocholine produced from the hydrolysis of acetylthiocholine by AChE from the SH-SY5Y cells.
Tox21 Assay Protocol Summary:
For the cell-based AChE assay, 2,000 SH-SY5Y cells in 4 uL/well were dispensed into black, clear-bottom 1536-well plates using a Multidrop Combi dispenser (Thermo Scientific, MA). The assay plates were incubated overnight at 37 C to allow cells to attach to the wells, followed by the transfer of 23 nL of compound or DMSO (vehicle control) by a Pintool Station (Wako Automation, CA). The plates were incubated for 30 min at 37 C and 5% CO2, followed by the addition of 4 uL of detection cocktail solution (DTNB, acetylthiocholine) into each well using a Flying Reagent Dispenser (Beckman Coulter, CA) and then 90 min incubation at 37 C.
(Quantitative high-throughput screening tests each substance at several concentrations.)
On to `CCCN(CCC)N=O`, for which the Potency entry is “inactive”.

As to `Cc1ccccc1O`, the Potency result is “inactive”.

For the compound `COC(=O)NC(=S)Nc1ccccc1NC(=S)NC(=O)OC`, the Potency entry was “inactive”.

For the compound `Cc1cc(Cl)ccc1O`, the Potency result is “inactive”.

In the case of `CCOP(OCC)OCC`, the Potency result is “inactive and 28.3 µM (active)”.

For the compound `CC(C)=C[C@@H]1[C@@H](C(=O)OCc2coc(Cc3ccccc3)c2)C1(C)C`, the Potency entry is “inactive”.

Turning to `COC(=O)c1ccccc1C(=O)OC`, the Potency entry was “inactive”.

For `COC(=O)c1ccccc1N`, the Potency result was “inactive”.

For the compound `Cc1cc(-c2cc(C)c(N)c(C)c2)cc(C)c1N`, the Potency entry is “inactive”.

Consider `ClCc1cccnc1`, for which the Potency result is “inactive”.

Consider `CN(N=O)c1ccccc1`, for which the Potency entry is “inactive”.

Consider `Cc1[nH]c(=O)n(C(C)(C)C)c(=O)c1Cl`, for which the Potency entry is “inactive”.

As to `O=c1[nH]c2ccccc2c(=O)o1`, the Potency result is “inactive”.

Consider `CCC12COCN1COC2`, for which the Potency result was “inactive”.

On to `CCC[N+](=O)[O-]`, for which the Potency entry is “inactive”.

As for `CCCCCOC(=O)c1ccccc1C(=O)OCCCCC`, the Potency result is “inactive”.

In the case of `CN(C)N=O`, the Potency result was “inactive”.

Regarding `OCCN(CCO)CCO`, the Potency result is “inactive”.

For the compound `CCCCCCCCCl`, the Potency entry is “inactive”.

For `CC(C)(C)C(O)(CCc1ccc(Cl)cc1)Cn1cncn1` (stereo not given), the Potency result is “inactive”.

For the compound `C=CCO`, the Potency entry was “inactive”.

For the compound `CCC[CH2][Sn]([Cl])([Cl])[Cl]`, the Potency entry was “inactive”.

As to `O=NN1CCCC1`, the Potency is 13.2 µM (active) and inactive.

As to `Nc1ccccc1C(=O)O`, the Potency entry was “inactive”.

`C1CN2CCN1CC2`: the Potency result was “inactive”.

Turning to `CCOC(=O)c1ccccc1C(=O)OCC`, the Potency entry is “inactive”.

As for `CC(C)NC(=O)N1CC(=O)N(c2cc(Cl)cc(Cl)c2)C1=O`, the “activity, negative = inhibition” value is -9.91% (inactive).

`O=c1n(Cl)c(=O)n(Cl)c(=O)n1Cl`: the Potency result was “inactive”.

For the compound `C#CC(C)(C)NC(=O)c1cc(Cl)cc(Cl)c1`, the Potency result is “inactive”.

`Cc1ccc(N)cc1Cl`: the Potency entry was “inactive”.

Consider `CNC(=O)Oc1ccccc1OC(C)C`, for which the Potency was 2 µM (active) and 2.24 µM (active).

As to `Cc1ccc([N+](=O)[O-])cc1C`, the Potency entry is “inactive”.

Take `CC(C)(C)OOC(=O)c1ccccc1`: the Potency result was “inactive”.

Take `CC(C)OC(=O)Nc1cccc(Cl)c1`: the Potency result was “inactive”.

With `O=C(NC(=O)c1c(F)cccc1F)Nc1cc(Cl)c(OC(F)(F)C(F)C(F)(F)F)cc1Cl` (stereo not given), the Potency entry is “inactive”.

Turning to `CC(C)N1C(=O)c2ccccc2NS1(=O)=O`, the Potency result was “inactive”.

Regarding `Nc1c(Cl)c(Cl)nc(C(=O)O)c1Cl`, the Potency result is “inactive”.

On to `COc1ccc2c3c1O[C@H]1[C@@H](O)C=C[C@H]4[C@@H](C2)N(C)CC[C@@]341`, for which the Potency result is “inactive”.

As for `ClCCBr`, the Potency result was “inactive”.

Turning to `C1CC2OC2CC1C1CO1` (stereo not given), the Potency result is “inactive”.
